The source of these data is PubChem BioAssay (EPA / NIEHS).

One may read the AC50 as the concentration at which the activity in the assay is half-maximal.

SMILES strings stand for the structures. Records with an inconclusive call do not appear. Activity calls are given as the source filed them. The calls were made as follows, unless noted: active = hit-call score of the fitted dose curve at least 0.9, where 1 is the maximum; inconclusive = response in the unintended direction; inactive = score below 0.9.

The target of assay [1] is Glucocorticoid receptor (Homo sapiens) (UniProt P04150). The assay is described as follows: ATG_GR_TRANS: Attagene TRANS-FACTORIAL HepG2 Assay for human Glucocorticoid Receptor (GR) (AID 2282978).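 Also: activators score as hits since higher reporter transcript over DMSO is fitted.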 The note with it: HepG2 Attagene TRANS GR reporter, mRNA transcription. In outline:
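Exogenous NR-GAL4 fusion activity was assessed through induced GAL4-UAS reporter transcripts in transfected human HepG2 cells, quantified after 24 h by RT-PCR and fluorescent capillary electrophoresis with DMSO as baseline.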

Assay [2] addresses Bile acid receptor (Homo sapiens) (UniProt Q96RI1). The assay is described as follows: ATG_FXR_TRANS: Attagene TRANS-FACTORIAL HepG2 Assay for Farnesoid X Receptor (FXR) (AID 2282979).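 Also: hits raise reporter mRNA above DMSO so AC50 marks FXR activation.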 The note with it: HepG2 Attagene TRANS FXR-GAL4 reporter transcription. In outline:
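Read-out: fluorescent reporter transcripts quantified by capillary electrophoresis after RT-PCR of total RNA. Source cells were HepG2 transiently carrying chimeric NR-GAL4 plus GAL4-UAS reporter units, dosed 24 h. Activity fitted upward relative to DMSO baseline.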

Assay [3] concerns the target Oxysterols receptor LXR-alpha (Homo sapiens) (UniProt Q13133). The assay is described as follows: ATG_LXRa_TRANS: Attagene TRANS-FACTORIAL HepG2 Assay for human Liver X Receptor alpha (LXRa) (AID 2282980). The note with it: HepG2 Attagene TRANS reporter, LXRa transactivation. In outline: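 Read-out: reporter transcript levels by RT-PCR plus capillary electrophoresis, fluorescence intensity. Transiently transfected HepG2, exogenous NR-GAL4 chimera, GAL4-UAS reporters; 24 h compound exposure. Activity = increase over DMSO negative control.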

For assay [4], the target named is Oxysterols receptor LXR-beta (Homo sapiens) (UniProt P55055). The assay is described as follows: ATG_LXRb_TRANS: Attagene TRANS-FACTORIAL HepG2 Assay for human Liver X Receptor beta (LXRb) (AID 2282981). The note with it: HepG2 Attagene TRANS GAL4-LXRb reporter, mRNA. In short, it runs like this:
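Readout: fluorescent reporter mRNA fragments resolved by capillary electrophoresis after RT-PCR. System: transiently transfected human HepG2, exogenous LXRb-Gal4 chimera driving GAL4-UAS reporter, 24 h dosing. Activity fitted upward against DMSO baseline.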

The nature of assay [5]: ATG_M_06_TRANS: Attagene TRANS-FACTORIAL HepG2 Assay for M06 Transcription Factor (Internal Marker) (AID 2282983). To be noted: HepG2 Attagene TRANS M06 internal marker reporter. In short, it runs like this:
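Read-out: fluorescent reporter cDNA fragments resolved by capillary electrophoresis after RT-PCR and HpaI cut. Source cells were HepG2 carrying transfected multi-reporter GAL4 constructs, dosed 24 h. Increase over DMSO control analysed.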

Assay [6] in a line: ATG_M_32_TRANS: Attagene TRANS-FACTORIAL HepG2 Assay for M32 Transcription Factor (Internal Marker) (AID 2282984).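 Also: transcript level of a background control reporter unit measured by RT-PCR and capillary electrophoresis.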 To be noted: HepG2 Attagene TRANS M32 internal marker reporter. In outline:
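Read-out: fluorescent reporter cDNA fragments resolved by capillary electrophoresis after RT-PCR of total RNA. Transfected HepG2 cells were exposed to chemical for 24 h. Activity scored in the positive direction relative to DMSO.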

The target of assay [7] is Nuclear receptor subfamily 4 group A member 2 (Homo sapiens) (UniProt P43354). Nature of the assay: ATG_NURR1_TRANS: Attagene TRANS-FACTORIAL HepG2 Assay for human Nuclear Receptor Related Protein 1 (NURR1) (AID 2282985). To be noted: HepG2 Attagene TRANS reporter, mRNA readout. In short, it runs like this: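 Read-out: reporter mRNA induction by RT-PCR plus capillary electrophoresis with fluorescence detection, after 24 h dosing of transfected HepG2 cells. Exogenous NR-Gal4 chimera activity drives GAL4-UAS reporter; activity fitted upward versus DMSO.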

Assay [8] addresses Transcriptional activator Myb (Homo sapiens) (UniProt P10242). The assay is described as follows: ATG_Myb_CIS: Attagene CIS-FACTORIAL HepG2 Assay for human Myeloblastosis (Myb) Proto-Oncogene Transcription Factor (AID 2282986; active = hit-call score of the fitted dose curve at least 0.9, where 1 is the maximum; inactive = score below 0.9). To be noted: HepG2 Attagene CIS-FACTORIAL Myb reporter transcription; actives raise or lower the signal. In short, it runs like this: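 In this HepG2 transient-transfection format, cis-regulated reporter mRNA is quantified 24 h post-dosing by RT-PCR with capillary electrophoresis, fitted bidirectionally to DMSO baseline.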

Assay [9] concerns the target Hepatocyte nuclear factor 4-alpha (Homo sapiens) (UniProt P41235). Nature of the assay: ATG_HNF4a_TRANS: Attagene TRANS-FACTORIAL HepG2 Assay for human Hepatocyte Nuclear Factor 4 alpha (HNF4a) (AID 2282982). To be noted: HepG2 HNF4a transactivation reporter, mRNA readout. In short, it runs like this: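 Transient MRTU transfection of HepG2, 24 h dosing. Readout: reporter mRNA via RT-PCR + capillary electrophoresis, fluorescence; activity fit upward relative to DMSO control.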

Assay [10] concerns the target Estrogen-related receptor gamma (Homo sapiens) (UniProt P62508). Nature of the assay: ATG_ERRg_TRANS: Attagene TRANS-FACTORIAL HepG2 Assay for human Estrogen-Related Receptor gamma (ERRg) (AID 2282977).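 Also: hits increase reporter signal over DMSO so potencies reflect activators.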 The note with it: HepG2 Attagene TRANS reporter, ERRg transactivation. In outline:
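Exogenous NR-Gal4 chimera activity was assessed in HepG2 cells bearing transfected GAL4-UAS reporters. After 24 h dosing, total RNA underwent RT-PCR, fluorescent primer extension and HpaI digestion before capillary electrophoresis, with gain of signal scored against DMSO.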

Oxysterols receptor LXR-beta (Homo sapiens), sequence (P55055 whole entry, looked up, the tested form may be a part): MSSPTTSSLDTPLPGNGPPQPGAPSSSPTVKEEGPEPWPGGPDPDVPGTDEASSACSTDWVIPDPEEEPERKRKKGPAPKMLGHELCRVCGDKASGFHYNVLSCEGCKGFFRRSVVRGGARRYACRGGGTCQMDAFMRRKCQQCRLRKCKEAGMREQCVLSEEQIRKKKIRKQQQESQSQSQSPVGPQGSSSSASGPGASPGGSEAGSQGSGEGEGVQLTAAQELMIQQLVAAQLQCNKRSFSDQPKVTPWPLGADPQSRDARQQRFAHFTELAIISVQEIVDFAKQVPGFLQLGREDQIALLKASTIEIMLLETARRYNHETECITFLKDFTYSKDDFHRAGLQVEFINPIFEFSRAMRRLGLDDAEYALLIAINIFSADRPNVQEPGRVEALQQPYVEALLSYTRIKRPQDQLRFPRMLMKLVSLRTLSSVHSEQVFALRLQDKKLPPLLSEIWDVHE
Estrogen-related receptor gamma (Homo sapiens), sequence (P62508 whole entry, looked up, the tested form may be a part): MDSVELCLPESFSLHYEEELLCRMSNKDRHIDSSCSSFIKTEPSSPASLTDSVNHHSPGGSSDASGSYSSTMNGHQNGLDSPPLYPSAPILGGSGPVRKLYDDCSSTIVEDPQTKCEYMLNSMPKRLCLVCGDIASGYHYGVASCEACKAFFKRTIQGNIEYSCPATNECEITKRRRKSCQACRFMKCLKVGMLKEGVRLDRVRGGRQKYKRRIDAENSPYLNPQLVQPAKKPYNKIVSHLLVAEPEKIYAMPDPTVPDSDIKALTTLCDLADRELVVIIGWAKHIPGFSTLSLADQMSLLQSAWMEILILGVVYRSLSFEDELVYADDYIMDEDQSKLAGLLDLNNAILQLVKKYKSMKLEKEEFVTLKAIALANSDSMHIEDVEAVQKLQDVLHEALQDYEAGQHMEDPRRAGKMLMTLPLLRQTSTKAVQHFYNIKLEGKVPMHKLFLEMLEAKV
Nuclear receptor subfamily 4 group A member 2 (Homo sapiens), sequence (P43354 whole entry, looked up, the tested form may be a part): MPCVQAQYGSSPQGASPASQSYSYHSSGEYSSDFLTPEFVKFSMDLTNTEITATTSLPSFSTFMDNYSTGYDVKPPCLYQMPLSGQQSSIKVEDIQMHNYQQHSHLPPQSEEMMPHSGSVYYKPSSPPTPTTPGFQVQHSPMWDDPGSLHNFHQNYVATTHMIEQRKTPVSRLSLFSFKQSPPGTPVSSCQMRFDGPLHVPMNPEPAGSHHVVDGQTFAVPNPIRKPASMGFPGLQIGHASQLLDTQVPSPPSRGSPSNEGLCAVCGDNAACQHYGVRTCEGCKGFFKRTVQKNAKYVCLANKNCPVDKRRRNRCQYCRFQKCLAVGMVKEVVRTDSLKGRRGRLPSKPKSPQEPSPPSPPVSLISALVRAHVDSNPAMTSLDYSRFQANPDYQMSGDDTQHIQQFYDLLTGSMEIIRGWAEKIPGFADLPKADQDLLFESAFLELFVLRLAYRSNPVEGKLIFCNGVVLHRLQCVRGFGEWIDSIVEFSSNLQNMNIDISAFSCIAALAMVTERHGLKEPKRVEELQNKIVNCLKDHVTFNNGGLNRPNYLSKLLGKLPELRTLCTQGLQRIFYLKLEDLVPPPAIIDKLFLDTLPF
Glucocorticoid receptor (Homo sapiens), sequence (P04150 whole entry, looked up, the tested form may be a part): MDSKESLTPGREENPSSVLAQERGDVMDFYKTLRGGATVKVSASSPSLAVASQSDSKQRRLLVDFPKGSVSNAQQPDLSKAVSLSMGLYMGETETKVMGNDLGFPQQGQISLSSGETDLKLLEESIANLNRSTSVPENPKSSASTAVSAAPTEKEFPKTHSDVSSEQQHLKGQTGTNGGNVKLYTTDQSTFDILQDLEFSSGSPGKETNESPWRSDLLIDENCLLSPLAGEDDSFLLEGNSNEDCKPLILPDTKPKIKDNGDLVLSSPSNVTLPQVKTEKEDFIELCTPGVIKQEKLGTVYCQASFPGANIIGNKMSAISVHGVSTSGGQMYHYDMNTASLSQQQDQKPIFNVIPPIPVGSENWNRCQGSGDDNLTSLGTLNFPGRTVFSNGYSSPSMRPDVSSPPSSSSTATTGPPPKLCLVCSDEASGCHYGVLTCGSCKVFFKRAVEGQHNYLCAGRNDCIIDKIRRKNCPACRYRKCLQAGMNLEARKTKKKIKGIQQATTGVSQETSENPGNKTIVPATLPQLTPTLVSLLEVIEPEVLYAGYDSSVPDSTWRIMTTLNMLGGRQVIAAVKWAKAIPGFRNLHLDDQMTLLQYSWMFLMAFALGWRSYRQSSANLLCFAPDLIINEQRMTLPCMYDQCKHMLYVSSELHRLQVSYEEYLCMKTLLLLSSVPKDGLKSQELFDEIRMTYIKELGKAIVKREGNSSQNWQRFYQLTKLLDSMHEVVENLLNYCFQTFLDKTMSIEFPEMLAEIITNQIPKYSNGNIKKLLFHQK
Hepatocyte nuclear factor 4-alpha (Homo sapiens), sequence (P41235 whole entry, looked up): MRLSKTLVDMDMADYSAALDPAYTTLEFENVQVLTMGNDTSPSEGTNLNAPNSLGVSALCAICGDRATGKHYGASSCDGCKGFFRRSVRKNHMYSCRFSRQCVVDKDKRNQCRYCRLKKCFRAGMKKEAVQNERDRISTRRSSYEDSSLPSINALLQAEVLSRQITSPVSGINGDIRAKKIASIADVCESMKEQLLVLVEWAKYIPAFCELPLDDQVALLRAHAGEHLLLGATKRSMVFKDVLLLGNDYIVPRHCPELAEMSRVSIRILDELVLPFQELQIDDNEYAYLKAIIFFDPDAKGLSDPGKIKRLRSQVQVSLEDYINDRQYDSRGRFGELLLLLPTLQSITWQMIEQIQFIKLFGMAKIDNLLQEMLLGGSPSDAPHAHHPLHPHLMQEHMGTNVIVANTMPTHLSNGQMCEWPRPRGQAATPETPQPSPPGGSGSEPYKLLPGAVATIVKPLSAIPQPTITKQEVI
Transcriptional activator Myb (Homo sapiens), sequence (P10242 whole entry, looked up): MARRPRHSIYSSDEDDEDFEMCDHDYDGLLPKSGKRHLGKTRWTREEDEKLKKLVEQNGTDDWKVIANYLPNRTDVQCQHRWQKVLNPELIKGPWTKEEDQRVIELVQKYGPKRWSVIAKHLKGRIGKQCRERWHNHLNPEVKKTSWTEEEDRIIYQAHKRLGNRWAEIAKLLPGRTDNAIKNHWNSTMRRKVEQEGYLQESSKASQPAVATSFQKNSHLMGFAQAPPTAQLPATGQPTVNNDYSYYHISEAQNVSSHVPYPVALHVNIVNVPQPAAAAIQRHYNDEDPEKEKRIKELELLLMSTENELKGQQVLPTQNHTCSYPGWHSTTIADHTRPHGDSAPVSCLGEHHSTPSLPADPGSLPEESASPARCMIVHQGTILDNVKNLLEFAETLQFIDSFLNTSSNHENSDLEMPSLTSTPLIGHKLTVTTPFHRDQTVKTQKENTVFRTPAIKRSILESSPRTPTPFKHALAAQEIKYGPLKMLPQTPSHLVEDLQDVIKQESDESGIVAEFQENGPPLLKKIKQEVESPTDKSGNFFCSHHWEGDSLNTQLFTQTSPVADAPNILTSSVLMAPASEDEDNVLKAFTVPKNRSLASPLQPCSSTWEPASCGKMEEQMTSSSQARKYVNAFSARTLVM
Oxysterols receptor LXR-alpha (Homo sapiens), sequence (Q13133 whole entry, looked up, the tested form may be a part): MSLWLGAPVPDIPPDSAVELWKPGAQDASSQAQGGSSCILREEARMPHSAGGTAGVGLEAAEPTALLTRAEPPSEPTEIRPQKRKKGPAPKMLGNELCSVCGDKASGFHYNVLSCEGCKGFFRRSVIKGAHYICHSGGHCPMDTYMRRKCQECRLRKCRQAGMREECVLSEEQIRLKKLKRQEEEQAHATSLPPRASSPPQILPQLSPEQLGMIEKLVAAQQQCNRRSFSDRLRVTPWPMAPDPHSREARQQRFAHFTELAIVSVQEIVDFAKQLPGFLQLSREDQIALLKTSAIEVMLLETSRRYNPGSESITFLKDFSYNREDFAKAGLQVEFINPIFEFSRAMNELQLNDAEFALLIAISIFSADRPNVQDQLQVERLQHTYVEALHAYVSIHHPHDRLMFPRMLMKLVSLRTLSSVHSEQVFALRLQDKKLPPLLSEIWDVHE
Bile acid receptor (Homo sapiens), sequence (Q96RI1 whole entry, looked up, the tested form may be a part): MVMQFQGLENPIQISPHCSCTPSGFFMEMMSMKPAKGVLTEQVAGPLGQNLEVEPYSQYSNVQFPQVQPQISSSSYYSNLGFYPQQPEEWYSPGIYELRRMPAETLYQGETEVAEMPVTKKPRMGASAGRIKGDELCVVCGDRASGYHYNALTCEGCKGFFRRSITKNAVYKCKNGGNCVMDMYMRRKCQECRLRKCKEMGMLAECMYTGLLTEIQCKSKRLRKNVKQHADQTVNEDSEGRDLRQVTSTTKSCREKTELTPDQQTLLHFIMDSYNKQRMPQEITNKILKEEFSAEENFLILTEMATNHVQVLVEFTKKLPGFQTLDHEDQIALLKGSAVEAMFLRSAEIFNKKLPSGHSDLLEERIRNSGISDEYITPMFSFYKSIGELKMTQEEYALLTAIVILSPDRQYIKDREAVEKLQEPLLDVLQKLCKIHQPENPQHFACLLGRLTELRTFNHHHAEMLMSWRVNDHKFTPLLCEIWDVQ

In the case of `Cc1cc(O)c(C(C)(C)C)cc1C(C)(C)C`, the call in assay [1], in assay [2], in assay [5], in assay [6] and in assay [8] was inactive. Besides, the AC50 in assay [3] was 2.99 µM (active); in assay [4] it was 4.8 µM (active); in assay [7], 5.29 µM (active).

In the case of `C[Si](Cl)(Cl)CCC(F)(F)C(F)(F)C(F)(F)C(F)(F)C(F)(F)C(F)(F)F`, the compound was called inactive in [1], in assay [2], in assay [3], in [4], in assay [9] and in assay [5]. Moreover, the result in [6], in assay [7] and in assay [8] was inactive.

On to `FC(F)(F)C(F)(F)C(F)(F)CC1CO1` (stereo not given), for which the compound was called inactive in [10], in assay [2], in assay [3], in assay [4], in assay [5] and in [8].

As for `O=C(O)C(F)(F)C(F)(F)C(F)(F)OC(F)(F)F`, the outcome in [10], in [1], in assay [2], in assay [3], in assay [4] and in assay [9] was inactive. Also, the outcome in assay [5], in assay [7] and in assay [8] was inactive.

With `Oc1ccc2c(c1)CCC2`, the result in [10], in assay [2], in assay [4], in assay [9], in assay [5] and in [8] was inactive.

Take `OCC(O)CC(F)(F)C(F)(F)C(F)(F)C(F)(F)C(F)(F)C(F)(F)C(F)(F)C(F)(F)F` (stereo not given): the outcome in [10], in assay [2], in assay [3], in assay [4], in [5] and in [8] was inactive.

As to `CCOC(=O)CCC(C)=O`, the result in assay [10], in [2], in assay [3], in [4], in assay [6] and in assay [8] was inactive.

As to `CNS(=O)(=O)C(F)(F)C(F)(F)C(F)(F)C(F)(F)C(F)(F)C(F)(F)C(F)(F)C(F)(F)F`, the compound was called inactive in assay [10], in [2], in [3], in [4], in assay [6] and in assay [7]. In [8], the call was inactive.

`CCN(CC)c1ccc(C=O)c(O)c1`: the result in [1], in assay [2], in assay [3], in assay [5], in [7] and in assay [8] was inactive.

In the case of `C=C(C)C(=O)OCC(F)(F)C(F)(F)C(F)(F)C(F)F`, the call in assay [1], in [2], in [3], in assay [4], in [5] and in assay [8] was inactive.

In the case of `C[Si](C)O[Si](C)C`, the call in assay [1], in [2], in assay [3], in assay [4] and in [8] was inactive.

For the compound `CCN=C1C=CC(=C(c2ccc(N(CC)CC)cc2)c2ccc(N(CC)CC)cc2)c2ccccc21`, the call in assay [1], in assay [2], in assay [9] and in assay [8] was inactive.

As for `CC1CCCCC1`, the compound was classed as inactive in [1], in assay [2], in assay [3], in assay [4], in assay [5] and in assay [6]. In addition, in [8], the call was inactive.

As for `CC(C)C(=O)OCc1ccccc1`, the call in assay [1], in assay [2], in assay [3], in [6] and in [8] was inactive.

On to `CC(C)(C)c1cc(Cc2cc(C(C)(C)C)c(O)c(C(C)(C)C)c2)cc(C(C)(C)C)c1O`, for which the compound was called inactive in assay [1], in [2], in [6], in [7] and in assay [8].

As to `O=S(=O)(O)c1ccc(Cl)cc1`, the compound was called inactive in [1], in assay [3], in assay [4], in assay [9], in [5] and in [7]. Further, the call in [8] was inactive.

For `CCCCCCCCCCCC(=O)Cl`, the call in assay [1], in [2], in [4], in assay [5] and in [8] was inactive.

On to `COC(=O)c1ccc(C=O)cc1`, for which the call in assay [1], in assay [2], in assay [4], in assay [6] and in [8] was inactive.

Regarding `OCC(O)CC(F)(F)C(F)(F)C(F)(F)C(F)(F)F` (stereo not given), the compound was classed as inactive in assay [1], in assay [2], in assay [5] and in [8].

On to `NC(=O)C(F)(F)C(F)(F)C(F)(F)C(F)(F)C(F)(F)C(F)(F)C(F)(F)F`, for which the compound was classed as inactive in assay [1], in assay [2], in assay [3], in [5], in assay [6] and in assay [8].

In the case of `CN(C(=O)C(F)(F)C(F)(F)C(F)(F)F)[Si](C)(C)C`, the compound was called inactive in assay [1], in assay [2], in [5], in assay [7] and in [8].

Regarding `NCC(F)(F)C(F)(F)C(F)(F)C(F)(F)C(F)(F)C(F)(F)C(F)(F)C(F)(F)F`, the compound was called inactive in assay [1], in assay [2], in assay [3], in [5] and in [8].

As for `C=CC(=O)OCC(F)(F)C(F)(F)C(F)(F)C(F)(F)C(F)(F)C(F)(F)C(F)(F)C(F)F`, the outcome in assay [1], in [2], in [3], in [4], in assay [5] and in assay [7] was inactive. For the same compound, in assay [8], the outcome was inactive.

In the case of `CCCCCCCCCCCCCC[P+](CCCC)(CCCC)CCCC`, the outcome in [1], in assay [2], in [3], in assay [4], in assay [5] and in assay [6] was inactive. Further, in assay [8], the outcome was inactive.

Take `CC(=O)C=O`: the compound was classed as inactive in [1], in assay [2], in assay [3], in assay [5] and in assay [8].

For the compound `OCC(F)(F)C(F)(F)C(F)(F)C(F)(F)C(F)(F)C(F)(F)CO`, the outcome in assay [1], in assay [2], in [3], in assay [4], in assay [5] and in [6] was inactive. Also, the call in [8] was inactive.

Take `Cc1cccc(C)n1`: the compound was classed as inactive in assay [1], in [3], in [5] and in assay [8].

For `CCc1cccc(C)c1N(C(=O)C(=O)O)C(C)COC` (stereo not given), the call in [1], in assay [2], in [3] and in assay [8] was inactive.

As for `CCc1cc(Cc2cc(CC)c(N)c(CC)c2)cc(CC)c1N`, the compound was classed as inactive in assay [1], in assay [2], in assay [9], in assay [5], in assay [6] and in assay [7]. In assay [8], the result was inactive.

As for `COc1ccccc1C=O`, the call in assay [1], in [2], in assay [4], in assay [6] and in [8] was inactive.

In the case of `Cc1cc(=O)[nH]c(C(C)C)n1`, the result in assay [1], in [3], in assay [4], in assay [5], in assay [6] and in [8] was inactive.

For the compound `CCC(Cc1c(I)cc(I)c(N)c1I)C(=O)O` (stereo not given), the outcome in assay [1], in assay [2], in [3], in assay [4], in assay [5] and in assay [8] was inactive.
